This is part of a sample that, as a whole, favours compounds with a hit. Of some 83,000 tested, about 20% had one in any assay.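 Values shown are percent growth following 48 h exposure of cells in 96-well plates to a single concentration of compound; below 10 was considered active.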 Active and inactive are the calls of the source.

For the assay, the system named is MOLT-4 leukemia. The assay is described as follows: NCI-60 one-dose screen, 48 h (100 = growth as untreated, 0 = no growth, -100 = all killed). The conditions noted are these: 10 µM. The procedure: Growth inhibition of the MOLT-4 human tumor cell line is measured as a screen for anti-cancer activity. Cells are grown in 96 well plates and exposed to the test compound for 48 hours. Compounds are tested at a single concentration, which is 10^-5 M for most compounds. The reported endpoint is percent growth (GI% or GIPRCNT), where numbers from 0 - 100% represent growth inhibition, and numbers from -100% - 0 represent cell death. For example, a value of 40 represents 60% growth inhibition. A value of 0 means no net growth occurred over the course of the experiment. A value of -40 indicates 40% of cells at the beginning of the experiment died by the end of the experiment. A value of -100 means all cells are dead at the end of the experiment.
NCI-60 Human Tumor Cell Lines Screen was performed using the standard one-dose NCI protocol, which is described in more detail at https://dtp.cancer.gov/discovery_development/nci-60/default.htm.
Compounds with GIPRCNT values below 10 were considered active. Activity score was based on GIPRCNT using the following formula: […]
Score is 0 for GIPRCNT values of 100 or above, 50 for GIPRCNT values of 0, and 100 for GIPRCNT values of -100.
As to `O=C(CNc1nc(-c2ccccc2)cs1)Nc1ccc([N+](=O)[O-])cc1`, the growth is 15.7% (inactive). To `CC(=O)Nc1ccc(-c2cn(-c3cccc(C(=O)Nc4ccc(F)c(C(F)(F)F)c4)c3)nn2)cn1` belongs 36.9% (inactive); to `C=C(c1ccc(OC)c(N)c1)c1cc(C)nc2ccccc12`, 12.5% (inactive). To `N#Cc1ccc(-c2nn(-c3ccc(C(=O)O)cc3)cc2CNc2cccc(Br)c2)cc1` belongs 23.9% (inactive); to `COc1ccc(C(=O)Nc2ccc(-c3ccc4c(c3)NC(=O)/C4=C\c3ccc[nH]3)cc2)cc1`, 55.6% (inactive). Then `Nc1cccnc1/C=N/NC(=S)NCCNC(=O)c1ccc(-n2nc(-c3ccccc3O)nc2-c2ccccc2O)cc1`, with 11.8% (inactive); and `N#Cc1ccc(-c2nn(-c3ccc(C(=O)O)cc3)cc2CNc2cc(Cl)cc(C(F)(F)F)c2)cc1`, with 6.25% (active). Take `CC1CC(c2ccc(N(C)C)cc2)=NN1c1nc(O)c(C2=c3cc(Br)ccc3=NC2=O)s1` (stereo not given): the growth is 70.5% (inactive). `Cc1cc(=O)oc2cc(OCCCCOc3ccc(/C=C/C(=O)Nc4cccc(Cl)c4)cc3)ccc12`: the growth is 80.6% (inactive). For `CN(C)CCNC(=O)OCCCCOc1cc(O)c2c(=O)cc(-c3ccccc3)oc2c1`, the growth was -42.1% (active). Then `N#Cc1ccc(NC(=O)CSc2ccc(-c3ccc(Br)cc3)nn2)cc1`, with 42.6% (inactive); and `O=C(c1ccc(Cl)cc1)C1[C@H](c2ccccc2Br)[C@@H](c2ccccc2)NC12C(=O)Nc1ccc(Br)cc12` (stereo not given in full), with -9.97% (active). For `Cc1ccc(/C(N)=N/c2sc(-c3ccccc3)nc2-c2ccccc2)cc1`, the growth is 51.5% (inactive).

For the compound `O=c1[nH]n(C(=S)N/N=C/c2ccc(F)cc2)c(=O)c2ccccc12`, the growth is 10.7% (inactive). Consider `Cc1cccc(NC(=O)CSc2nc3ccc(F)cc3c(=O)n2-c2ccc(Cl)cc2)c1C`, for which the growth was 81.3% (inactive). To `Cc1nc(Nc2nc(C)c3ccc(OCCN4CCOCC4)cc3n2)[nH]c(=O)c1C` belongs 1.13% (active); to `O=C(CNc1nc(-c2ccccc2)cs1)Nc1cccc(Cl)c1`, 7.42% (active); to `O=C(Nc1ccc(I)cc1F)c1cc(-c2ccc(F)cc2F)ccc1O`, -0.655% (active).

Turning to `N#Cc1c(-c2ccc(F)cc2)nc(SCc2ccc([N+](=O)[O-])cc2)nc1N1CCOCC1`, the growth was 73.7% (inactive). Consider `COC(=O)c1c(C(=O)OC)c2n(c1C)[C@@H]([C@@H](C)[C@H]1CC[C@H]3[C@@H]4CCC5=CC(=O)CC[C@]5(C)[C@H]4CC[C@]13C)SC2`, for which the growth is 2.64% (active).

For the compound `C/C(=N\N=C\c1ccc(N(C)C)cc1)c1ccc2c(c1)Nc1ccccc1S2`, the growth is 34.3% (inactive). To `CN1CCc2c(sc3ncnc(N/N=C/c4ccc5ccccc5c4)c23)C1` belongs 63.6% (inactive); to `CONC[C@]1(C)C=C2C(=O)[C@](C)(O)C3(CC3)C(C)=C2[C@H]1O`, -13.9% (active); to `CN1CCN(c2ccc(C(=O)/C=C/c3ccc(C#N)cc3)cc2)CC1`, 90.5% (inactive).

As for `CC(=O)OC[C@@]1(C)C2CC[C@]3(C)C(CC=C4C5CC(C)(C)CC[C@]5(C(=O)Nc5ccccc5)CC[C@]43C)[C@@]2(C)C[C@@H](OC(C)=O)[C@@H]1OC(C)=O` (stereo not given in full), the growth was 24.4% (inactive). As to `Cn1cc(-c2cc(N)n3nc(-c4c[nH]c5ccc(Br)cc45)cc3n2)c2cccnc21`, the growth is -23.8% (active).

`COC[C@@H](CC(C)C)N=C1NC(=O)/C(=C/c2ccc3ncoc3c2)N1`: the growth is 11.3% (inactive). To `O=C1N/C(=N\c2nccs2)S/C1=C\c1cccs1` belongs 17% (inactive); to `COc1ccsc1/C=N/NC(=O)c1[nH]c2ccc(Br)cc2c1-c1ccccc1`, -11.4% (active).

With `CC(C)c1ccc(C(=O)Nc2sc3c(c2C(N)=O)CCC(=O)C3=O)cc1`, the growth was 72.4% (inactive).

`CN1CCN(Cc2ccc(NC(=O)c3cncc(C#Cc4cnc5ccc(N[C@H]6CCOC6)nn45)c3)cc2C(F)(F)F)CC1`: the growth was -9.84% (active). For `O=c1[nH]c2ccccc2cc1CSc1ccc(Nc2nccc(-c3ccc(C(F)(F)F)cc3)n2)cc1`, the growth is 55.6% (inactive). Then `C=C1CCC2C3(C)COC(c4ccccc4F)OC3CCC2(C)C1C/C=C1/C(=O)OCC1O` (stereo not given), with 9.47% (active); and `Cc1cc(C(F)(F)F)ccc1C(=O)Nc1sc2c(c1C#N)CCC(=O)C2`, with 2.54% (active); and `COc1ccccc1C(=O)NNC(=O)CSc1nc2c(c(=O)[nH]1)CCCC2`, with 105% (inactive). Then `COc1cc(/C=C/C(=O)c2ccc(S(=O)(=O)NCCNc3nc(Nc4ccc(F)cc4)nc(N(C)C)n3)cc2)cc(OC)c1OC`, with 8.5% (active); and `CS(=O)(=O)Nc1ccc(-c2ccc3c(c2)ncn3-c2ccc(NC(=O)Nc3ccc(Cl)c(C(F)(F)F)c3)cc2)cc1`, with -36.8% (active); and `O=C(c1ccc(Cl)cc1)C1[C@H](c2ccc(Br)cc2)[C@@H](c2ccccc2)NC12C(=O)Nc1ccccc12` (stereo not given in full), with -22.7% (active). Then `COc1ccc(/C(CSc2nnc(-c3c[nH]c4ccccc34)n2-c2ccccc2)=N/O)cc1`, with 16.7% (inactive). Consider `CCOC(=O)c1c(CSc2ccccc2)n(C)c2cc(CN(C)C)c(O)c(CN(C)C)c12`, for which the growth is 49% (inactive).

The values are drawn from PubChem BioAssay (NCI).
